# Measured values: ChEMBL document CHEMBL4513149, “CO-ADD screening of MMV (CH) - MMV compounds” (2021)
# Potency and affinity values are given separately.
# Tests used:
# Staphylococcus aureus = settings: Concentration 20 uM; ASSAY_TEST Inhibition of Bacterial Growth; detection method Absorption (OD600); MEDIA CAMHB; plate type 384well; NBS; CORNING #3640; time 18 hr
# Escherichia coli = settings: Concentration 20 uM; ASSAY_TEST Inhibition of Bacterial Growth; detection method Absorption (OD600); MEDIA CAMHB; plate type 384well; NBS; CORNING #3640; time 18 hr
SMILES,Inhibition (Staphylococcus aureus),Inhibition (Escherichia coli)
CNC1C(OC2C(OC3C(O)C(O)C(NC(=N)N)C(O)C3NC(=N)N)OC(C)C2(O)C=O)OC(CO)C(O)C1O.CNC1C(OC2C(OC3C(O)C(O)C(NC(=N)N)C(O)C3NC(=N)N)OC(C)C2(O)C=O)OC(CO)C(O)C1O.O=S(=O)(O)O.O=S(=O)(O)O.O=S(=O)(O)O (stereo not given),2.48%,8.5%
CC(C)(C)c1cnc(NC(=O)c2ccccc2O)s1,23.8%,4.86%
CC(C)(C)c1cc(C(=O)Nc2cccnc2)cc(C(=O)Nc2cccnc2)c1,15.23%,6.88%
FC(F)(F)c1cccc(-c2nc3c(NCc4ccncc4)nccc3[nH]2)c1,9.41%,5.83%
COc1ccc(-c2cnc3ccc(N4CCCC4)nn23)cc1OC,12.67%,7.3%
Nc1ncc(Br)cc1-c1nc2cc(Cl)cnc2[nH]1,26.53%,12.85%
Cc1cc(C)cc(COc2ccc3c(C)c(CCC(=O)O)c(=O)oc3c2C)c1,19.34%,4.13%
Cc1cc(O)nc(-n2nc(C)cc2C)n1,9.17%,6.91%
CC(=O)N1CCc2cc3nc(C)cc(C)c3cc21,14.4%,5.79%
CC1=Nc2ccc(Cl)cc2C(O)(c2ccc(C)cc2)N1CCN1CCCCC1 (stereo not given),19.52%,11.5%
